Data on 20 molecules can be found in PubChem BioAssay (NCATS).

Active and inactive are the calls of the source.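 The calls were made as follows: active = calcium activation more than 3 SD above the typical response in the agonist read; inactive = the rest.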

Sequence of Thyrotropin-releasing hormone receptor (Homo sapiens) (P34981 whole entry, looked up): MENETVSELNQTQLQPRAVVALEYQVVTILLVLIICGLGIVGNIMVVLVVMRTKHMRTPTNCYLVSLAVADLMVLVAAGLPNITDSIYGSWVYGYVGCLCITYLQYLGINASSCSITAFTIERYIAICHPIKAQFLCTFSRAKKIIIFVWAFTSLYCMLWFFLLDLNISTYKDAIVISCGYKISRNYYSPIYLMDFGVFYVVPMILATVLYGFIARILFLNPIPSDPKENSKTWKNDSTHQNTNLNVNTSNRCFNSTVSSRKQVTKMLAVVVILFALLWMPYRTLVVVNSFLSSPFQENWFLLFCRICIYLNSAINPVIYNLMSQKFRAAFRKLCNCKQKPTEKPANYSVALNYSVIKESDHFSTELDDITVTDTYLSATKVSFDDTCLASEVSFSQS

The target of this experiment is Thyrotropin-releasing hormone receptor (Homo sapiens) (UniProt P34981). As to the kind of experiment: qHTS for Small Molecule Agonists and Allosteric Enhancers of Human TRH Receptor: Validation Screen for Agonists (AID 493127).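 Also: intracellular calcium rise by fluo-8 fluorescence before TRH EC20 addition; 0% is about no effect.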 As to conditions: TRH receptor agonist cell assay; at 2 µM; active compounds read high. The text has this:
NIH Chemical Genomics Center [NCGC]
NIH Molecular Libraries Probe Centers Network [MLPCN]
Assay Submitter (PI): Marvin Gershengorn
This project aims to identify small drug-like molecules that activate (agonists) the thyrotropin releasing hormone (TRH) receptor (TRHR) or enhance its TRH-stimulated activity (allosteric enhancers). TRHR, a drug-accessible cell surface receptor expressed in specific brain regions, and its ligand TRH have been implicated in several central nervous system disorders, including depression and anxiety. Small molecule TRHR agonists or allosteric enhancers that are metabolically stable and able to cross the blood-brain barrier might serve as probes to elucidate the roles of brain TRH receptors in animal models, and might be valuable as lead compounds for the development of drugs to treat patients with central nervous system disorders.
Upon TRHR-Gq activation in TRHR cells, intracellular calcium is released from stores in the endoplasmic reticulum. […] This validation screen measures compound-induced activation of calcium release.
For the HTS assay freshly prepared cells are plated at a density of 2000/well in 3 ul of complete DMEM medium containing 10% serum in 1536-well plates and cultured over night at 37 C in a humidified incubator with 5% CO2. The next day, 2 ul of a no wash calcium dye (ABD Bioquest) was added to the cells and plates were incubated at room temperature for 1 hour. For the assay, assay plates were loaded into the FDSS kinetic plate reader. A 10 cycle (1 second/cycle) baseline measurement is taken and then the FDSS online 1536 pintool delivers 23 nl of compound library (as well as TRH controls) to the plate. The plate is measured for kinetically at 1 cycle/sec for 180 seconds and is considered to be the agonist portion of the assay (eg, compounds which activate a positive calcium response during this portion are flagged as potential agonists). Following the 180 second read, 1 ul of either an EC20 (positive modulation assay) is delivered by an onboard pipette head. Measurements are taken kinetically for an additional 180 seconds.
TRHR FDSS Screening Protocol
1. Reagent, 3 uL 2000 cells/well 1536 TC treated Black plate in media containing 10% FCS
2. Time, 18 hours, 33.5C 5% CO2 (cells grown at 37C)
3. Reagent, 2 uL ABD fluo-8 Ca dye
4. Time, 30 min-1.5hrs hours, Room temp (6 plates/batch)
5. Detector, EX 480/EM 530C, FDSS 10 cycles baseline (1sec/cycle)
6. Compound, 23 nL of stock solution from library
7. Detector, EX 480/EM 530C, FDSS 230 cycles (1sec/cycle) Agonist mode
8. Compound, 1 ul EC20 of TRH made up in HEPES HBSS, 10 nM final
9. Detector, EX 480/EM 530C, FDSS 100 cycles (1sec/cycle) Potentiator mode
A general note: Quantitative high-throughput screening tests each substance at several concentrations.
Regarding `CC(CCc1ccccc1)NCC(O)c1ccc(O)c(C(N)=O)c1` (stereo not given), the activation was 0.875% (inactive).

In the case of `N[C@@H](Cc1cnc[nH]1)C(=O)O`, the activation was 0.0625% (inactive). The same measure for `CN1C2CCC1CC(OC(=O)c1c[nH]c3ccccc13)C2` (stereo not given): 0.812% (inactive). With `CC(C)COC(=O)OCN1C(=O)CN(CCN2CC(=O)N(COC(=O)OCC(C)C)C(=O)C2)CC1=O`, the activation was 0.75% (inactive). Regarding `N[C@H](CO)C(=O)O`, the activation was 0.688% (inactive). `Oc1ccc(O)cc1`: the activation was 0.688% (inactive).

As to `O=C(O)c1cc2cc(Cc3cccnc3)ccc2o1`, the activation was 1.38% (inactive).

`COc1cc(-c2ccc(=O)[nH]n2)ccc1OC(F)F`: the activation was -0.438% (inactive). As for `O=C1CCC(c2ccc(-n3ccnc3)cc2)=NN1`, the figure is 0.188% (inactive); as for `C[C@]12CC[C@@H]3c4ccc(O)cc4CC[C@H]3[C@@H]1CC[C@@H]2O`, 4.75% (inactive). As to `COc1cc(NS(C)(=O)=O)ccc1Nc1c2ccccc2nc2ccccc12`, the activation is -3.12% (inactive).

Regarding `C1CCc2nnnn2CC1`, the activation is -0.375% (inactive). As for `Nc1cc(Cl)c(NC2=NCCN2)c(Cl)c1`, the figure is 1.12% (inactive); as for `COC(=O)[C@H]1[C@H]2C[C@H]3c4[nH]c5ccccc5c4CCN3C[C@H]2CC[C@@H]1O`, 1.44% (inactive). For the molecule `CCC(NC(C)C)C(O)c1ccc(O)c(O)c1` (stereo not given), the activation is 0.625% (inactive). The same measure for `CNCCC=C1c2ccccc2CCc2ccccc21`: 0.625% (inactive); for `CC(C)NC[C@@H](O)COc1cccc2ccccc12`: 1.94% (inactive); for `C[C@@H]1C(=O)NC2=Nc3cccc(Cl)c3CN21`: 1.06% (inactive). The same measure for `C[N+]1(CCCCC[N+]2(C)CCCC2)CCCC1`: 0.75% (inactive); for `CC1(C)CCC(NC(=O)[C@@H](N)CCC(=O)O)CC1`: 0.125% (inactive).
